These results are taken from PubChem BioAssay (EPA / NIEHS).

Read-out in assay [1]: Urokinase-type plasminogen activator receptor (uPAR), PLAUR (gene 5329)
Put plainly: BSK_4H_uPAR: BioMAP Diversity Plus: 4H Assay for Urokinase-type plasminogen activator receptor (uPAR) Biomarker Activity (AID 2283030). The settings on record: primary human endothelial cells (HUVEC); actives raise or lower the signal. In short, it runs like this:
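Endpoint derived via bidirectional curve fitting against DMSO baseline; readout was ELISA detection of uPAR on umbilical vein endothelial cells at 24 h post-treatment, with SRB-stained parallel cultures assessing cytotoxicity.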

Read-out in assay [2]: Vascular endothelial growth factor receptor 2 (Homo sapiens) (UniProt P35968)
The experiment in a line: BSK_4H_VEGFRII: BioMAP Diversity Plus: 4H Assay for Vascular endothelial growth factor receptor 2 (VEGFR2) Biomarker Activity (AID 2283031). The settings on record: primary human endothelial cells (HUVEC); actives raise or lower the signal. In short, it runs like this:
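In this multiplexed HUVEC system, biomarker ELISA was performed after 24 h chemical exposure. Parallel SRB staining (TCA fixation, 560 nm) tracked cytotoxicity; DMSO served as baseline.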

Read-out in assay [3]: Human Leukocyte Antigen - DR isotype (HLADR), HLA-DRA (gene 3122)
The experiment in a line: BSK_BE3C_HLADR: BioMAP Diversity Plus: BE3C Assay for Human Leukocyte Antigen - DR isotype (HLADR) Biomarker Activity (AID 2283032). The settings on record: primary human bronchial epithelial cells; actives raise or lower the signal. The essentials:
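ELISA read-out of HLA-DR on human lung bronchial epithelial primary cells, measured 24 h post-dosing. Both increases and decreases were scored relative to DMSO vehicle.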

Read-out in assay [4]: Vascular cell adhesion molecule 1 (VCAM1), VCAM1 (gene 7412)
Put plainly: BSK_4H_VCAM1: BioMAP Diversity Plus: 4H Assay for Vascular cell adhesion molecule 1 (VCAM1) Biomarker Activity (AID 2283033).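 As to outcome: cell-surface VCAM-1 protein measured by ELISA.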 The settings on record: primary human endothelial cells (HUVEC); actives raise or lower the signal. In short, it runs like this:
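ELISA read-out of VCAM-1 on human umbilical vein endothelium 24 hours after chemical dosing; gain or loss of signal was fitted relative to DMSO, with sulforhodamine B staining of parallel cultures flagging overt cytotoxicity.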

Read-out in assay [5]: Interferon-gamma inducible Protein 10 (IP10), CXCL10 (gene 3627)
The experiment in a line: BSK_BE3C_IP10: BioMAP Diversity Plus: BE3C Assay for Interferon-gamma inducible Protein 10 (IP10) Biomarker Activity (AID 2283034). The settings on record: primary human bronchial epithelial cells; actives raise or lower the signal. The essentials: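 Chemical is dosed onto human lung bronchial epithelial primary cells, cultures are incubated 24 h, and IP-10 is then quantified by ELISA. Gain or loss of signal is fitted in both directions relative to DMSO.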

Read-out in assay [6]: Monokine induced gamma interferon (MIG), CXCL9 (gene 4283)
The experiment in a line: BSK_BE3C_MIG: BioMAP Diversity Plus: BE3C Assay for Monokine induced gamma interferon (MIG) Biomarker Activity (AID 2283035). The settings on record: primary human bronchial epithelial cells; actives raise or lower the signal. The essentials: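 Primary human bronchial epithelial cells treated for 24 h; MIG levels measured by ELISA, fitted bidirectionally versus DMSO. Parallel SRB total-protein staining assessed cytotoxicity.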

Read-out in assay [7]: Transforming growth factor beta 1 (TGFb1), TGFB1 (gene 7040)
The experiment in a line: BSK_BE3C_TGFb1: BioMAP Diversity Plus: BE3C Assay for Transforming growth factor beta 1 (TGFb1) Biomarker Activity (AID 2283036;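 as to outcome: TGF-b1 protein level measured by ELISA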). The settings on record: primary human bronchial epithelial cells; actives raise or lower the signal. In short, it runs like this:
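Primary human lung bronchial epithelial cells; compound exposure 24 h; TGF-b1 by ELISA; bidirectional fit, DMSO baseline. Parallel SRB total-protein staining for cytotoxicity.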

Read-out in assay [8]: urokinase plasminogen activator (uPA), PLAU (gene 5328)
The experiment in a line: BSK_BE3C_uPA: BioMAP Diversity Plus: BE3C Assay for urokinase plasminogen activator (uPA) Biomarker Activity (AID 2283038).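 As to outcome: uPA protein level quantified by ELISA in cell cultures; uPA read one day after compound addition.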 The settings on record: primary human bronchial epithelial cells; actives raise or lower the signal. In short, it runs like this:
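Using confluent primary human lung bronchial epithelial cultures, we dosed chemicals, waited 24 h, then ran a uPA ELISA, fitting bidirectionally against DMSO.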

Read-out in assay [9]: Urokinase-type plasminogen activator receptor (uPAR), PLAUR (gene 5329)
The experiment in a line: BSK_BE3C_uPAR: BioMAP Diversity Plus: BE3C Assay for Urokinase-type plasminogen activator receptor (uPAR) Biomarker Activity (AID 2283039).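 As to outcome: cells exposed to compound for one day before measurement.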 The settings on record: primary human bronchial epithelial cells; actives raise or lower the signal. The essentials: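 Human bronchial epithelial primary cells; chemical exposure 24 h; uPAR by ELISA; bidirectional fit vs DMSO control.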

Read-out in assay [10]: Interleukin-6 (IL6), IL6 (gene 3569)
Put plainly: BSK_CASM3C_IL6: BioMAP Diversity Plus: CASM3C Assay for Interleukin-6 (IL6) Biomarker Activity for (AID 2283040). The settings on record: primary human coronary artery smooth muscle cells; actives raise or lower the signal.

Read-out in assay [11]: Tissue plasminogen activator (tPA), PLAT (gene 5327)
The experiment in a line: BSK_BE3C_tPA: BioMAP Diversity Plus: BE3C Assay for Tissue plasminogen activator (tPA) Biomarker Activity (AID 2283041).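 As to outcome: tPA level quantified by ELISA one day after compound addition.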 The settings on record: primary human bronchial epithelial cells; actives raise or lower the signal. In short, it runs like this:
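Primary human lung bronchial epithelial cultures receive test chemical; after 24 h, tPA is quantified by ELISA, and gain or loss of signal is fitted bidirectionally relative to DMSO baseline.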

Read-out in assay [12]: Interleukin-8 (IL8), CXCL8 (gene 3576)
The experiment in a line: BSK_CASM3C_IL8: BioMAP Diversity Plus: CASM3C Assay for Interleukin-8 (IL8) Biomarker Activity (AID 2283042).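 Also: IL-8 protein level quantified by ELISA.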 The settings on record: primary human coronary artery smooth muscle cells; actives raise or lower the signal.

Read-out in assay [13]: Human Leukocyte Antigen - DR isotype (HLADR), HLA-DRA (gene 3122)
The experiment in a line: BSK_CASM3C_HLADR: BioMAP Diversity Plus: CASM3C Assay for Human Leukocyte Antigen - DR isotype (HLADR) Biomarker Activity (AID 2283043).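 Also: cell-surface HLA-DR protein level quantified by ELISA.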 The settings on record: primary human coronary artery smooth muscle cells; actives raise or lower the signal.

Read-out in assay [14]: Macrophage colony-stimulating factor (MCSF), CSF1 (gene 1435)
The experiment in a line: BSK_CASM3C_MCSF: BioMAP Diversity Plus: CASM3C Assay for Macrophage colony-stimulating factor (MCSF) Biomarker Activity (AID 2283044).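 Also: M-CSF protein amount quantified by ELISA after 24 h exposure.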 The settings on record: primary human coronary artery smooth muscle cells; actives raise or lower the signal.

Read-out in assay [15]: Low-density lipoprotein receptor (LDLR), LDLR (gene 3949)
The experiment in a line: BSK_CASM3C_LDLR: BioMAP Diversity Plus: CASM3C Assay for Low-density lipoprotein receptor (LDLR) Biomarker Activity (AID 2283045).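 Also: LDLR protein level on the cell surface quantified by ELISA.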 The settings on record: primary human coronary artery smooth muscle cells; actives raise or lower the signal.

Read-out in assay [16]: Monocyte Chemoattractant Protein-1 (MCP1), CCL2 (gene 6347)
Put plainly: BSK_CASM3C_MCP1: BioMAP Diversity Plus: CASM3C Assay for Monocyte Chemoattractant Protein-1 (MCP1) Biomarker Activity (AID 2283046).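 Also: MCP-1 level quantified by ELISA 24 h after dosing.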 The settings on record: primary human coronary artery smooth muscle cells; actives raise or lower the signal.

A short description of assay [17]: BSK_CASM3C_Proliferation: Cell Proliferation Assessment in the BioMAP Diversity Plus: CASM3C Assay (AID 2283047).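 Also: sulforhodamine B total protein stain as relative cell number at 560 nm; sub-confluent cells exposed 48 h before staining; fitted both ways against DMSO so gain or loss of cell number.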 The settings on record: primary human coronary artery smooth muscle cells.
Read-out in assay [18]: Monokine induced gamma interferon (MIG), CXCL9 (gene 4283)
Put plainly: BSK_CASM3C_MIG: BioMAP Diversity Plus: CASM3C Assay for Monokine induced gamma interferon (MIG) Biomarker Activity (AID 2283048). The settings on record: primary human coronary artery smooth muscle cells; actives raise or lower the signal.

Read-out in assay [19]: serum amyloid A (SAA), SAA1 (gene 6288)
Put plainly: BSK_CASM3C_SAA: BioMAP Diversity Plus: CASM3C Assay for serum amyloid A (SAA) Biomarker Activity (AID 2283049).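 Also: SAA protein level quantified by ELISA.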 The settings on record: primary human coronary artery smooth muscle cells; actives raise or lower the signal.

Calls of active or inactive are those of the source. The calls were made as follows: active = hit-call score of the fitted dose curve at least 0.9, where 1 is the maximum; inactive = score below 0.9.

Consider `C=C(C)C(N)=O`, for which the result in [1], in [2], in [3], in assay [4], in [5] and in [6] was inactive. The outcome in [7], in [8], in [9], in assay [10], in assay [11] and in assay [12] was inactive. Besides, the result in [13], in assay [14], in assay [15], in assay [16], in [17] and in assay [18] was inactive. Moreover, the outcome in assay [19] was inactive.
For `c1ccc(OCCOc2ccccc2)cc1`, the outcome in [1], in assay [2], in assay [3], in assay [4], in assay [5] and in assay [6] was inactive. For the same molecule, the outcome in assay [8], in assay [9], in assay [10], in assay [11], in assay [12] and in assay [13] was inactive. Moreover, the outcome in assay [14], in assay [15], in assay [16], in assay [17], in assay [18] and in [19] was inactive.
For the molecule `O=C(c1ccc(OCCN2CCCCC2)cc1)c1c(-c2ccc(O)cc2)sc2cc(O)ccc12`, the half-maximal activity concentration (AC50) (in general, the midpoint of the concentration-response curve, whichever way the signal moves) was 25.3 µM (active) in assay [1]; 20.3 µM (active) in assay [3]; 34.5 µM (active) in [4]; 39.2 µM (active) in [5]; 37.2 µM (active) in assay [6]; 31.9 µM (active) in assay [7]. In addition, the AC50 in assay [8] was 34 µM (active); in assay [9], 31.8 µM (active); in assay [10], 20.1 µM (active); in assay [11], 20 µM (active); in assay [13], 26.1 µM (active); in assay [15], 6.83 µM (active). In assay [17], the AC50 was 23 µM (active). The result in assay [2], in assay [12], in assay [16], in assay [18] and in [19] was inactive.
Turning to `Nc1ccc(N)c([N+](=O)[O-])c1`, the outcome in assay [1], in assay [2], in [3], in assay [4], in assay [5] and in assay [6] was inactive. Moreover, the outcome in [7], in assay [8], in [9], in assay [10], in assay [11] and in assay [12] was inactive. The result in [13], in assay [14], in [15], in assay [17], in [18] and in assay [19] was inactive. Moreover, the AC50 in assay [16] is 7.95 µM (active).
For the molecule `COC(=O)c1ccc(C(=O)OC)cc1`, the result in assay [1], in assay [2], in assay [3], in [4], in assay [5] and in assay [6] was inactive. For the same molecule, the result in [7], in assay [8], in [9], in [10], in assay [11] and in assay [12] was inactive. Also, the outcome in assay [13], in assay [14], in assay [15], in [16], in [17] and in assay [18] was inactive. Also, the outcome in assay [19] was inactive.
As for `c1ccc2c(c1)-c1ccc3ccc4cccc5cc-2c1c3c45`, the concentration at half-maximal activity (AC50) is 10 µM (active) in [1], 2.57 µM (active) in assay [3] and 3.53 µM (active) in assay [4]. Besides, the outcome in assay [2], in [5], in [6], in assay [7], in assay [8] and in [9] was inactive. The result in assay [10], in assay [11], in [12], in assay [13], in assay [14] and in [15] was inactive. The outcome in assay [16], in assay [17], in assay [18] and in [19] was inactive.
